The whole screen tested about 1,400 compounds, of which about 350 (25%) were called active. Another 2% or so got no clear call; they are omitted. No rule for the calls is given here. The list is a sample of the results. Measured potencies and affinities stand elsewhere.

The assay can be described thus: C. difficile growth inhibition, confirmation, 4-point retest (AID 1224921).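 Also: plate controls were DMSO wells for no effect and levofloxacin 16 µg/mL wells for full effect.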 The note with it: Clostridioides difficile clinical isolate growth, OD600, 24 h, stronger effect = lower value; at 30 µM unless noted.
With `COc1cccc(-c2ccc3c(c2)O[C@@H](CN(C)Cc2ccncc2)[C@H](C)CN([C@H](C)CO)S3(=O)=O)c1`, the max activity is 19.2% (inactive).

Regarding `CO[C@H]1CN(C)C(=O)c2cc(NC(=O)c3ccc(-c4ccccc4)cc3)ccc2OC[C@H](C)NC[C@H]1C`, the max activity was 27.6% [at 8 µM] (inactive).

On to `O=C(Cc1ccccc1)N[C@@H]1CC[C@@H](CC(=O)N2CCOCC2)O[C@H]1CO`, for which the max activity was -16.6% [at 8 µM] (inactive).

Take `O=C(Cc1ccccc1)N[C@H]1CC[C@@H](CC(=O)N2CCOCC2)O[C@@H]1CO`: the max activity is -8.53% [at 8 µM] (inactive).

For the molecule `CO[C@@H]1CN(C)C(=O)c2cc(NC(=O)Nc3ccccc3F)ccc2OC[C@@H](C)N(CCC(F)(F)F)C[C@H]1C`, the max activity was 10.2% (inactive).

Regarding `CC(C)C(=O)Nc1ccc2c(c1)C(=O)N(C)[C@H]1CC[C@@H](CC(=O)NCc3ccccc3F)O[C@@H]1CO2`, the max activity is -12.2% [at 8 µM] (inactive).

Turning to `CNC[C@@H]1Oc2ncc(-c3ccc(OC)cc3)cc2C(=O)N([C@H](C)CO)C[C@H]1C`, the max activity was 28.1% (inactive).

Regarding `CO[C@@H]1CN(C)C(=O)c2ccc(NC(=O)c3ccccc3F)cc2OC[C@@H](C)N(CC2CC2)C[C@H]1C`, the max activity is -10.7% [at 1.95 µM] (inactive).

Take `CCCC(=O)Nc1ccc2c(c1)C(=O)N(C)C[C@H](OC)[C@@H](C)CN(Cc1ccccc1)[C@@H](C)CO2`: the max activity is 22.4% (inactive).

In the case of `C[C@H]1CN([C@@H](C)CO)C(=O)c2cc(C3=CCCCC3)cnc2O[C@@H]1CN(C)C(=O)c1cccc(F)c1`, the max activity is 21.2% (inactive).

Take `CC(=O)N(C)C[C@H]1Oc2ncc(-c3ccc(C(=O)N(C)C)cc3)cc2C(=O)N([C@@H](C)CO)C[C@H]1C`: the max activity was -3.53% [at 1.95 µM] (inactive).

Consider `O=C(Cc1ccccc1)N[C@H]1CC[C@H](CC(=O)N2CCOCC2)O[C@@H]1CO`, for which the max activity was -10.8% (inactive).

In the case of `O=C(Cc1ccccc1)N[C@@H]1CC[C@H](CC(=O)N2CCOCC2)O[C@H]1CO`, the max activity was -12.9% (inactive).

`CCC(=O)N(C)C[C@H]1Oc2ncc(-c3ccc(C(=O)N(C)C)cc3)cc2C(=O)N([C@H](C)CO)C[C@@H]1C`: the max activity was 21.8% [at 8 µM] (inactive).

As to `COCC(=O)Nc1ccc2c(c1)OC[C@@H](C)N(C(=O)c1ccccc1F)C[C@H](C)[C@@H](OC)CN(C)C2=O`, the max activity was -10.4% [at 35 µM] (inactive).

As for `Cc1ccccc1-c1ccc2c(c1)O[C@H](CN(C)Cc1ccncc1)[C@@H](C)CN([C@@H](C)CO)S2(=O)=O`, the max activity is 7.76% (inactive).

For `C[C@H]1CN([C@@H](C)CO)S(=O)(=O)c2ccc(C#CC3CCCCC3)cc2O[C@@H]1CN(C)Cc1cccnc1`, the max activity is 26.3% [at 1.95 µM] (inactive).

Turning to `C/C=C/c1cnc2c(c1)C(=O)N([C@@H](C)CO)C[C@H](C)[C@@H](CN(C)Cc1ccc(F)cc1)O2`, the max activity is -8.42% [at 8 µM] (inactive).

Take `CC(C)CC#Cc1ccc2c(c1)O[C@@H](CN(C)C(=O)C1CCCCC1)[C@@H](C)CN([C@@H](C)CO)S2(=O)=O`: the max activity was 27.1% (inactive).

On to `O=C(Nc1ccc2c(c1)[C@H]1C[C@@H](CC(=O)N3CCc4ccccc4C3)O[C@@H](CO)[C@H]1O2)c1ccc2c(c1)OCO2`, for which the max activity was -27.9% [at 8 µM] (inactive).

`CCCC#Cc1ccc2c(c1)O[C@@H](CN(C)Cc1cccnc1)[C@@H](C)CN([C@H](C)CO)S2(=O)=O`: the max activity is 35.5% (inactive).

As to `CCCC(=O)Nc1ccc2c(c1)C(=O)N(C)C[C@H](OC)[C@H](C)CN(Cc1ccc(F)cc1)[C@H](C)CO2`, the max activity is 22.5% (inactive).

For the molecule `CC(C)CC#Cc1ccc2c(c1)O[C@H](CN(C)Cc1ccc3c(c1)OCO3)[C@H](C)CN([C@H](C)CO)S2(=O)=O`, the max activity was 43.6% (inactive).

Turning to `COc1ccccc1CNC(=O)C[C@@H]1C[C@@H]2c3cc(NC(=O)NC4CCCC4)ccc3O[C@@H]2[C@@H](CO)O1`, the max activity is -8.98% [at 1.8 µM] (inactive).

On to `C[C@H](CO)N1C[C@H](C)[C@H](CN(C)C(=O)NC2CCCCC2)Oc2cc(C#Cc3ccc(F)cc3)ccc2S1(=O)=O`, for which the max activity was 14.3% (inactive).

In the case of `COc1cccc(-c2ccc3c(c2)O[C@H](CN(C)Cc2cccnc2)[C@@H](C)CN([C@@H](C)CO)S3(=O)=O)c1`, the max activity is 21.5% (inactive).

As to `CO[C@@H]1CN(C)C(=O)c2ccc(NC(=O)NC(C)C)cc2OC[C@@H](C)N(C(=O)NC(C)C)C[C@@H]1C`, the max activity was 16.7% (inactive).

`C[C@H]1CN([C@@H](C)CO)S(=O)(=O)c2ccc(C#CC3CCCC3)cc2O[C@H]1CN(C)C(=O)Cc1ccccc1`: the max activity was 16.1% (inactive).

As for `CCCNC(=O)C[C@@H]1CC[C@H]2[C@H](COc3ccc(NC(=O)c4cccc(Cl)c4)cc3C(=O)N2C)O1`, the max activity is -10.6% [at 8 µM] (inactive).

Turning to `C=CCOC(=O)[C@H]1[C@@H]2C(=O)O[C@@H](c3ccccc3)[C@@H](c3ccccc3)N2[C@@H](c2ccc(OCCOC(=O)[C@H]3C[C@H]4C(=O)N5CCC[C@H]5C(=O)N4[C@H]3c3cccc(OCCO)c3)cc2)[C@]12C(=O)Nc1ccccc12`, the max activity is -23.8% [at 8 µM] (inactive).

As for `C[C@@H]1CN([C@@H](C)CO)S(=O)(=O)c2ccc(-c3cncnc3)cc2O[C@H]1CN(C)C(=O)CC1CC1`, the max activity was -11% [at 8 µM] (inactive).

With `CN(C)CC(=O)N1[C@H](C#N)[C@@H](c2ccc(/C=C/c3ccccc3)cc2)[C@H]1CO`, the max activity was 19.5% (inactive).

In the case of `CO[C@H]1CN(C)C(=O)c2ccc(NC(=O)c3ccccc3F)cc2OC[C@@H](C)N(CC2CC2)C[C@H]1C`, the max activity was 9.45% (inactive).

For `CCCNC(=O)Nc1ccc2c(c1)OC[C@@H](C)N(Cc1ccccc1)C[C@@H](C)[C@H](OC)CN(C)C2=O`, the max activity was 40.4% (inactive).

For the molecule `C[C@H](CO)N1C[C@H](C)[C@@H](CN(C)C(=O)c2ccccc2)OCCCC[C@H](C)Oc2ccc(NC(=O)Nc3cccc4ccccc34)cc2C1=O`, the max activity is 39.2% (inactive).

`C[C@@H]1CCCCO[C@@H](CN(C)S(=O)(=O)c2ccccc2)[C@@H](C)CN([C@H](C)CO)C(=O)c2cc(NC(=O)Nc3ccc(C(F)(F)F)cc3)ccc2O1`: the max activity was 12.1% [at 8 µM] (inactive).

`CNC[C@@H]1OCCCC[C@@H](C)Oc2ccc(NC(=O)Nc3cccc4ccccc34)cc2C(=O)N([C@H](C)CO)C[C@H]1C`: the max activity is 27.3% (inactive).

`CNC[C@H]1OCCCC[C@@H](C)Oc2ccc(NC(=O)Nc3ccc(C(F)(F)F)cc3)cc2C(=O)N([C@@H](C)CO)C[C@H]1C`: the max activity was 33.8% [at 8 µM] (inactive).

Regarding `CNC[C@@H]1OCCCC[C@H](C)Oc2ccc(NC(=O)Nc3ccc(C(F)(F)F)cc3)cc2C(=O)N([C@@H](C)CO)C[C@@H]1C`, the max activity is 52.5% [at 8 µM] (inactive).

In the case of `CNC[C@@H]1Oc2ncc(-c3ccc(OC)cc3)cc2C(=O)N([C@@H](C)CO)C[C@@H]1C`, the max activity is 20.8% (inactive).

For the molecule `COc1cccc(-c2ccc3c(c2)O[C@@H](CN(C)Cc2cccnc2)[C@H](C)CN([C@@H](C)CO)S3(=O)=O)c1`, the max activity is 12.1% (inactive).

With `Cc1ccccc1-c1ccc2c(c1)O[C@H](CN(C)Cc1ccncc1)[C@H](C)CN([C@H](C)CO)S2(=O)=O`, the max activity was 50.8% (inactive).

Turning to `CO[C@H]1CN(C)C(=O)c2cc(NS(=O)(=O)c3ccc(Cl)cc3)ccc2OC[C@H](C)N(C(=O)NC(C)C)C[C@@H]1C`, the max activity is -13.3% [at 8 µM] (inactive).

As to `O=C(C[C@@H]1C[C@@H]2c3cc(NC(=O)Nc4ccc(C(F)(F)F)cc4)ccc3O[C@@H]2[C@H](CO)O1)NC1CCCCC1`, the max activity was -10.2% [at 0.5 µM] (inactive).

With `N#C[C@@H]1[C@@H](c2ccc(/C=C/c3ccccc3)cc2)[C@@H](CO)N1C(=O)C1CC1`, the max activity is 27% (inactive).

As to `C[C@@H]1CN([C@@H](C)CO)C(=O)c2c(c3ccccc3n2C)-c2ccccc2CO[C@@H]1CN(C)C(=O)c1ccncc1`, the max activity is 29.1% (inactive).

For `COc1ccc(CN(C)C[C@@H]2OCCCC[C@H](C)Oc3ccc(NC(=O)Nc4ccc5c(c4)OCO5)cc3C(=O)N([C@H](C)CO)C[C@@H]2C)cc1`, the max activity is 14.8% (inactive).

Turning to `CCCC(=O)Nc1ccc2c(c1)OC[C@@H](C)N(C(=O)c1ccccc1F)C[C@@H](C)[C@@H](OC)CN(C)C2=O`, the max activity is 9.79% (inactive).

Regarding `Cc1ccccc1-c1ccc2c(c1)O[C@@H](CN(C)Cc1ccncc1)[C@H](C)CN([C@H](C)CO)S2(=O)=O`, the max activity was 48.1% (inactive).

In the case of `CCCN(C)C[C@H]1OCCCC[C@H](C)Oc2ccc(NC(=O)Nc3ccc(C(F)(F)F)cc3)cc2C(=O)N([C@@H](C)CO)C[C@H]1C`, the max activity is 28.8% [at 8 µM] (inactive).

Regarding `CCCN(C)C[C@@H]1OCCCC[C@@H](C)Oc2ccc(NC(=O)Nc3ccc(C(F)(F)F)cc3)cc2C(=O)N([C@H](C)CO)C[C@@H]1C`, the max activity is 16.3% [at 8 µM] (inactive).

`CCCN(C)C[C@H]1OCCCC[C@@H](C)Oc2ccc(NC(=O)Nc3ccc(C(F)(F)F)cc3)cc2C(=O)N([C@H](C)CO)C[C@H]1C`: the max activity is -43.7% (inactive).

Regarding `CCCN(C)C[C@H]1OCCCC[C@H](C)Oc2ccc(NC(=O)Nc3ccc4c(c3)OCO4)cc2C(=O)N([C@@H](C)CO)C[C@@H]1C`, the max activity is 8.67% (inactive).

In the case of `CC(C)NC(=O)N[C@@H]1CC[C@H](CC(=O)NCCCN(C)C)O[C@@H]1CO`, the max activity was -13.1% (inactive).

As to `C[C@@H]1CN([C@H](C)CO)S(=O)(=O)c2ccc(C#CC3CCCC3)cc2O[C@@H]1CN(C)Cc1cccnc1`, the max activity was 27.7% (inactive).

As for `CCCC#Cc1ccc2c(c1)O[C@@H](CN(C)Cc1ccncc1)[C@@H](C)CN([C@@H](C)CO)S2(=O)=O`, the max activity is -13.3% [at 8 µM] (inactive).

For the molecule `CO[C@@H]1CN(C)C(=O)c2cc(NC(=O)c3cnccn3)ccc2OC[C@@H](C)N(CCC(F)(F)F)C[C@H]1C`, the max activity was -9.07% [at 35 µM] (inactive).

Source of the values: PubChem BioAssay AID1224921 (Broad Institute, 2016).
